# PubChem BioAssay
# Calls of active or inactive are those of the source. Cut-off read from the data, not from the text of the source, unless noted: active = inhibition above about 80%; inactive = the rest.
# Assays:
# [1] = galactose survival enhancers in mitochondrial complex I cybrids – cell-based, galactose medium, ATP luminescence, primary screen (AID 1645843;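 active = z-score of at least 1.8 in each of two replicates, scored against plate mean and spread of sample wells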;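 note: positive z means more ATP and so rescue of galactose-driven cybrid death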); conditions: complex I mutant cybrid cells, 72 h, stronger effect = higher value
# [2] = growth inhibition, single agent or in combination, cell-based, chromothripsis tumors, cisplatin or BGB combos (AID 1671449); conditions: LFS_MB_P medulloblastoma cells;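 note: cells exposed for 96 hours; 0% = vehicle DMSO and 100% = killing by high DMSO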
# [3] = growth inhibition, single agent and combos, cell-based, chromothripsis tumors, cisplatin or BGB combos (AID 1671450); conditions: HDN33 neuroblastoma cells, stronger effect = higher value;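 note: cells exposed to compound for four days; 0% = vehicle DMSO and 100% = cell killing by high DMSO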
# [4] = growth inhibition, single agents and combos, ICB984, cell-based, cisplatin or BGB combos, synergistic combos for chromothripsis tumors (AID 1671451; call rule not given here;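 note: cells exposed for 96 hours before readout; 0% = vehicle DMSO and 100% = killing by high DMSO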); conditions: ICB984 medulloblastoma cells, drug combinations, stronger effect = higher value
# [5] = growth inhibition, single agents and combos, LFS_MB_1R, cell-based, cisplatin or BGB combos, synergistic combos for chromothripsis tumors (AID 1671452); conditions: LFS_MB_1R medulloblastoma cells, stronger effect = higher value;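 note: cells exposed for 96 hours before readout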
# [6] = growth inhibition, single agents and combos, HTB85, cell-based, BGB or cisplatin IC20 combos, synergistic combos for chromothripsis tumors (AID 1671453); conditions: HTB85 osteosarcoma cells, drug combinations, stronger effect = higher value;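 note: cells exposed for 96 hours before readout; 0% = vehicle DMSO and 100% = high DMSO killing control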
# [7] = growth inhibition, single agents and combos, CRL2098, cell-based, BGB or cisplatin IC20 combos, synergistic combos for chromothripsis tumors (AID 1671454); conditions: CRL2098 osteosarcoma cells, drug combinations, stronger effect = higher value;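 note: cells exposed for 96 h before readout; 0% = vehicle DMSO and 100% = killing by high DMSO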
# [8] = growth inhibition, single agents and combos, HD-MB03, cell-based, BGB or cisplatin IC20 combos, synergistic combos for chromothripsis tumors (AID 1671455; in the data active = inhibition above about 83%;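 note: 0% = vehicle DMSO and 100% = high DMSO as cytotoxic control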); conditions: HD-MB03 medulloblastoma cells, stronger effect = higher value
# [9] = growth inhibition, single agents and combos, UWB1.289, cell-based, BGB or cisplatin combos, synergistic combos for chromothripsis tumors (AID 1671456); conditions: UWB1.289 ovarian carcinoma cells, stronger effect = higher value;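 note: cells exposed to compound for four days; 0% = vehicle DMSO and 100% = killing by high DMSO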
# [10] = growth inhibition, single agents and combos, LFS_MB_2R, cell-based, cisplatin combos, synergistic combos for chromothripsis tumors (AID 1671457); conditions: LFS_MB_2R medulloblastoma cells, stronger effect = higher value;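 note: cells exposed to compound for four days before readout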
# [11] = growth inhibition, MDA-MB-436, cell-based, BGB or cisplatin combos, synergistic combos for chromothripsis tumors (AID 1671458; call rule not given here;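 note: cells exposed for 96 hours; 0% = vehicle DMSO and 100% = killing by high DMSO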); conditions: MDA-MB-436 breast carcinoma growth inhibition, drug combinations, stronger effect = higher value
# [12] = UWB1.289_BRCA1 ovarian cancer growth, cell-based, BGB or cisplatin combinations (AID 1671459); conditions: UWB1.289 BRCA1 ovarian carcinoma, drug combinations, stronger effect = higher value
# [13] = drug combination toxicity in non-malignant astrocytes – cell-based, BGB or cisplatin IC20 combos, cytotoxicity control for chromothriptic childhood tumor combination screen (AID 1671460); conditions: Human astrocytes, viability inhibition, drug combinations, at 0.5 µM, stronger effect = higher value;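 note: cells exposed to compounds for 96 hours before viability readout; 0% = vehicle and 100% = killing control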
# [14] = BT084 cell growth, single and combined drugs, ICGC_MB145, cisplatin and BGB IC40 combos (AID 1671461); conditions: BT084 medulloblastoma cells, drug combinations, stronger effect = higher value;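 note: cells exposed to drugs for 96 hours; 0% = vehicle DMSO and 100% = high DMSO full killing control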
# [15] = RCMB18 cell growth, single agent and combined, cisplatin and BGB IC40 combos (AID 1671462); conditions: RCMB18 medulloblastoma cells, stronger effect = higher value;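 note: cells exposed to compound for four days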
# [16] = CRL1545 cell growth, single agent and combined, cisplatin and BGB IC20 combos (AID 1671464); conditions: CRL1545 osteosarcoma cells, stronger effect = higher value;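 note: cells exposed to compound for 96 hours before readout; 0% = vehicle DMSO and 100% = high DMSO killing control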
# [17] = measured here: combination with BGB IC40, at 0.05 µM
# [18] = measured here: with BGB IC20 combination, at 0.5 µM
# [19] = measured here: with cisplatin IC20 combination, at 0.5 µM
# [20] = measured here: combination with cisplatin, at 0.5 µM
# [21] = measured here: combination with cisplatin, at 5 µM
smiles,measurement,setting,value
Cc1cc(CN2CCN(C)C(CCO)C2)c2cccc(C)c2n1 (centres undefined),z-score,[1],-0.035 (inactive)
CC1CNC(=O)NC1=O (centres undefined),inhibition,"[2]; at 0.5 µM, stronger effect = higher value",-30.6% (inactive)
same,inhibition,"[2]; measured here: combination with BGB IC20, at 0.005 µM",-22%
same,inhibition,"[2]; measured here: combination with BGB IC40, at 0.005 µM",-7.63%
same,inhibition,[2]; [17],-15.7%
same,inhibition,"[2]; measured here: combination with cisplatin, at 0.5 µM, stronger effect = higher value",-39.2%
same,inhibition,"[2]; measured here: combination with cisplatin, at 5 µM, stronger effect = higher value",-13.3%
same,inhibition,"[3]; BGB combo, at 5 µM",-40.2%
same,inhibition,[3]; at 0.5 µM,-17.3% (inactive)
same,inhibition,"[3]; cisplatin combo, at 5 µM",-24%
same,inhibition,[3]; [18],-4.75%
same,inhibition,[3]; [19],-15.4%
same,inhibition,"[3]; single agent, at 5 µM",2.08%
same,inhibition,"[4]; BGB IC20 combo, at 0.005 µM",-33.2%
same,inhibition,"[4]; BGB IC40 combo, at 0.005 µM",-36.3%
same,inhibition,"[4]; BGB IC40 combo, at 0.05 µM",-20.7%
same,inhibition,[4]; at 0.5 µM,-43.5% (inactive)
same,inhibition,"[4]; cisplatin combo, at 0.05 µM",-20.7%
same,inhibition,"[4]; cisplatin combo, at 0.5 µM",-62.7%
same,inhibition,"[4]; cisplatin combo, at 5 µM",-40.7%
same,inhibition,"[4]; measured here: 5 uM single agent, at 5 µM",-37.5%
same,inhibition,[5]; at 0.5 µM,-30.6% (inactive)
same,inhibition,[5]; [17],-35.2%
same,inhibition,[5]; [20],5.53%
same,inhibition,[5]; [21],23.2%
same,inhibition,[6]; at 0.5 µM,-31.7% (inactive)
same,inhibition,"[6]; measured here: with BGB IC20, at 0.5 µM",-55.6%
same,inhibition,"[6]; measured here: with BGB IC20, at 5 µM",-9.18%
same,inhibition,"[6]; measured here: with cisplatin IC20, at 0.5 µM",-36.4%
same,inhibition,"[6]; measured here: with cisplatin IC20, at 5 µM",-7.78%
same,inhibition,"[6]; single agent, at 5 µM",-19.6%
same,inhibition,[7]; at 0.5 µM,-81.6% (inactive)
same,inhibition,"[7]; measured here: combination with BGB at IC20, at 0.5 µM",-71.8%
same,inhibition,"[7]; measured here: combination with cisplatin at IC20, at 0.5 µM",-130%
same,inhibition,[8]; at 0.5 µM,7.56% (inactive)
same,inhibition,"[8]; measured here: combo with BGB at IC20, at 0.5 µM",12%
same,inhibition,"[8]; measured here: combo with cisplatin at IC20, at 0.5 µM",16.9%
same,inhibition,[9]; at 0.5 µM,-15.4% (inactive)
same,inhibition,"[9]; measured here: inhibition with BGB combination, at 0.05 µM",-40%
same,inhibition,"[9]; measured here: inhibition with cisplatin combination, at 0.05 µM",-20.8%
same,inhibition,[10]; at 0.5 µM,-25.2% (inactive)
same,inhibition,[10]; [20],-28%
same,inhibition,[10]; [21],-26.8%
same,inhibition,[11]; at 0.5 µM,-18.9% (inactive)
same,inhibition,"[11]; measured here: BGB combination, at 0.5 µM",-18.5%
same,inhibition,"[11]; measured here: BGB combination, at 5 µM",-17.9%
same,inhibition,"[11]; measured here: cisplatin combination, at 0.5 µM",-32%
same,inhibition,"[11]; measured here: cisplatin combination, at 5 µM",-4.6%
same,inhibition,"[12]; BGB combination, concentration series, at 5 µM",1.37%
same,inhibition,[12]; at 0.5 µM,-11% (inactive)
same,inhibition,"[12]; cisplatin combination, concentration series, at 5 µM",10.9%
same,inhibition,[13],12.2% (inactive)
same,inhibition,[13]; measured here: combo with BGB IC20,9.11%
same,inhibition,[13]; measured here: combo with cisplatin IC20,12%
same,inhibition,[14]; at 0.5 µM,-12.5% (inactive)
same,inhibition,"[14]; cisplatin combination, at 0.5 µM",-19.5%
same,inhibition,"[14]; cisplatin combination, at 5 µM",-47.1%
same,inhibition,"[14]; measured here: BGB IC40 combination 0.05 uM, at 0.05 µM",-27%
same,inhibition,"[14]; single agent, at 5 µM",-16.6%
same,inhibition,[15]; at 0.5 µM,-12% (inactive)
same,inhibition,"[15]; cisplatin combo, at 5 µM",-15.1%
same,inhibition,"[15]; measured here: BGB IC40 combination, at 0.05 µM",-20.6%
same,inhibition,[15]; [20],-13.2%
same,inhibition,"[15]; single agent, at 5 µM",-49.2%
same,inhibition,[16]; at 0.5 µM,-21.8% (inactive)
same,inhibition,[16]; [18],-10.4%
same,inhibition,[16]; [19],-27.5%
same,inhibition,"[16]; single agent, at 0.05 µM",3.21%
same,inhibition,"[16]; single agent, at 5 µM",-10.2%
